Experimental data reported in the supplement of paper PMC11732987, “Enantioselective OTUD7B fragment discovery through chemoproteomics screening and high-throughput optimisation” (Communications Chemistry, 2025).

How the values were obtained:
Test in all cases: log2 ratio of Biotin-Ahx-Ub-VS probe labelling (fragment/DMSO); higher = less target engagement (more negative = stronger competition), active = hit call of the paper (q ≤ 0.05, log2 ratio ≤ -1)
Conditions in all cases: compound concentration: 200 uM; treatment time: 3 h
USP19 = biological target: T1, USP19 (UniProt O94966)
T1 sequence (whole entry): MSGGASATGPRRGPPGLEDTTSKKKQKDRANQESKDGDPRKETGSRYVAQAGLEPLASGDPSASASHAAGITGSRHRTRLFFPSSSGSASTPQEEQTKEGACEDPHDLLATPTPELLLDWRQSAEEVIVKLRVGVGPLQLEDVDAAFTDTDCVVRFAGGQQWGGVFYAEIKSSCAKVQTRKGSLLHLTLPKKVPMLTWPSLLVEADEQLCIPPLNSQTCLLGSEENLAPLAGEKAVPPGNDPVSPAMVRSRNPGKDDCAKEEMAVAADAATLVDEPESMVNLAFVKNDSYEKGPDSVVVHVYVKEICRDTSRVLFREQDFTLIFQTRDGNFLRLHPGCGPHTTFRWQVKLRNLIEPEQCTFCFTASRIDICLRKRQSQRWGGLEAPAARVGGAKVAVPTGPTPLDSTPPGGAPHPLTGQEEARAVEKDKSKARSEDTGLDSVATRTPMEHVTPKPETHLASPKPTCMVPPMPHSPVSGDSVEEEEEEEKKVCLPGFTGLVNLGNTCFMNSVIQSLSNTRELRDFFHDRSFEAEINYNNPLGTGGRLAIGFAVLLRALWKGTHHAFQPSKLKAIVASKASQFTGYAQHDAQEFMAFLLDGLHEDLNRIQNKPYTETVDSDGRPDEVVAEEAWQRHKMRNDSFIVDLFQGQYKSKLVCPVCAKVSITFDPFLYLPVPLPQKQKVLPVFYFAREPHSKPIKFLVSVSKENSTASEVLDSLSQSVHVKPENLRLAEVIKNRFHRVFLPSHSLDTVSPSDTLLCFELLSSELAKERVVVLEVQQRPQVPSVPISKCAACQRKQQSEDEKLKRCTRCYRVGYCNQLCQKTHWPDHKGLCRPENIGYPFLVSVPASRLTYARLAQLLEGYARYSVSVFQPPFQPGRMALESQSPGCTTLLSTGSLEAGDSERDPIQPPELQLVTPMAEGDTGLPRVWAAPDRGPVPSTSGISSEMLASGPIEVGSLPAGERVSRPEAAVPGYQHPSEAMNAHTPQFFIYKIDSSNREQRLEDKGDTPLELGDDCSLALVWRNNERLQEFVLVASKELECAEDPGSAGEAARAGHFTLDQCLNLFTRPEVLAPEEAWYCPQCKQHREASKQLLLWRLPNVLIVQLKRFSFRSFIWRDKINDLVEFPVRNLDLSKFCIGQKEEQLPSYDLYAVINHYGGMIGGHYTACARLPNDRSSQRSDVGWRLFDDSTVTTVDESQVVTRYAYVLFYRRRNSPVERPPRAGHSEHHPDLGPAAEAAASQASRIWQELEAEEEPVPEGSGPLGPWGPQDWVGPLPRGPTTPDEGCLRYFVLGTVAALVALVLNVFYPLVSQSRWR
Method in brief: (§1)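 HEK293T lysate (495 µg per sample, in Tris/CHAPS/IGEPAL buffer with protease inhibitors) was exposed in triplicate for 3 h to fragment at 200 µM or to vehicle, then to Biotin-Ahx-Ub-VS at 0.5 µM final for 1 h. Labelled DUBs were enriched on NeutrAvidin, digested with LysC and trypsin, and analysed by diaPASEF LC-MS/MS. Spectronaut label-free quantities were normalised to the global median, and values are average log2 ratios of fragment over vehicle from an unpaired t-test. Only proteins with ≥2 unique peptides were used.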

USP22 = biological target: T2, USP22 (UniProt Q9UPT9)
T2 sequence (whole entry): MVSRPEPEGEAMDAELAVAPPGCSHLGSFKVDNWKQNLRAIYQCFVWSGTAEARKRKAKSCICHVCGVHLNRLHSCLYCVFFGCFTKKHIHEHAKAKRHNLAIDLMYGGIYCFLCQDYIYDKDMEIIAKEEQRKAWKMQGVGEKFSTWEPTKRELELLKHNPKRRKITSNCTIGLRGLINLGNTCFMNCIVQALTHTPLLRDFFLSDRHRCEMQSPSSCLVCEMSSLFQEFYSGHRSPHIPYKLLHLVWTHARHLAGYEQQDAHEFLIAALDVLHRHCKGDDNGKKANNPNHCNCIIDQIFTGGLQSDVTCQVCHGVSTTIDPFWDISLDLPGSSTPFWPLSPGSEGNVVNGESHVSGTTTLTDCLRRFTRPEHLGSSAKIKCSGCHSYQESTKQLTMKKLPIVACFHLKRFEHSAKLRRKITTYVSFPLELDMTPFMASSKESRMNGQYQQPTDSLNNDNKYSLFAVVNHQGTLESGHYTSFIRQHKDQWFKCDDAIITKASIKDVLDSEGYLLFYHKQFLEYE
Method in brief: as §1

USP24 = USP24 (UniProt Q9UPU5)
Sequence of USP24 (Q9UPU5 whole entry): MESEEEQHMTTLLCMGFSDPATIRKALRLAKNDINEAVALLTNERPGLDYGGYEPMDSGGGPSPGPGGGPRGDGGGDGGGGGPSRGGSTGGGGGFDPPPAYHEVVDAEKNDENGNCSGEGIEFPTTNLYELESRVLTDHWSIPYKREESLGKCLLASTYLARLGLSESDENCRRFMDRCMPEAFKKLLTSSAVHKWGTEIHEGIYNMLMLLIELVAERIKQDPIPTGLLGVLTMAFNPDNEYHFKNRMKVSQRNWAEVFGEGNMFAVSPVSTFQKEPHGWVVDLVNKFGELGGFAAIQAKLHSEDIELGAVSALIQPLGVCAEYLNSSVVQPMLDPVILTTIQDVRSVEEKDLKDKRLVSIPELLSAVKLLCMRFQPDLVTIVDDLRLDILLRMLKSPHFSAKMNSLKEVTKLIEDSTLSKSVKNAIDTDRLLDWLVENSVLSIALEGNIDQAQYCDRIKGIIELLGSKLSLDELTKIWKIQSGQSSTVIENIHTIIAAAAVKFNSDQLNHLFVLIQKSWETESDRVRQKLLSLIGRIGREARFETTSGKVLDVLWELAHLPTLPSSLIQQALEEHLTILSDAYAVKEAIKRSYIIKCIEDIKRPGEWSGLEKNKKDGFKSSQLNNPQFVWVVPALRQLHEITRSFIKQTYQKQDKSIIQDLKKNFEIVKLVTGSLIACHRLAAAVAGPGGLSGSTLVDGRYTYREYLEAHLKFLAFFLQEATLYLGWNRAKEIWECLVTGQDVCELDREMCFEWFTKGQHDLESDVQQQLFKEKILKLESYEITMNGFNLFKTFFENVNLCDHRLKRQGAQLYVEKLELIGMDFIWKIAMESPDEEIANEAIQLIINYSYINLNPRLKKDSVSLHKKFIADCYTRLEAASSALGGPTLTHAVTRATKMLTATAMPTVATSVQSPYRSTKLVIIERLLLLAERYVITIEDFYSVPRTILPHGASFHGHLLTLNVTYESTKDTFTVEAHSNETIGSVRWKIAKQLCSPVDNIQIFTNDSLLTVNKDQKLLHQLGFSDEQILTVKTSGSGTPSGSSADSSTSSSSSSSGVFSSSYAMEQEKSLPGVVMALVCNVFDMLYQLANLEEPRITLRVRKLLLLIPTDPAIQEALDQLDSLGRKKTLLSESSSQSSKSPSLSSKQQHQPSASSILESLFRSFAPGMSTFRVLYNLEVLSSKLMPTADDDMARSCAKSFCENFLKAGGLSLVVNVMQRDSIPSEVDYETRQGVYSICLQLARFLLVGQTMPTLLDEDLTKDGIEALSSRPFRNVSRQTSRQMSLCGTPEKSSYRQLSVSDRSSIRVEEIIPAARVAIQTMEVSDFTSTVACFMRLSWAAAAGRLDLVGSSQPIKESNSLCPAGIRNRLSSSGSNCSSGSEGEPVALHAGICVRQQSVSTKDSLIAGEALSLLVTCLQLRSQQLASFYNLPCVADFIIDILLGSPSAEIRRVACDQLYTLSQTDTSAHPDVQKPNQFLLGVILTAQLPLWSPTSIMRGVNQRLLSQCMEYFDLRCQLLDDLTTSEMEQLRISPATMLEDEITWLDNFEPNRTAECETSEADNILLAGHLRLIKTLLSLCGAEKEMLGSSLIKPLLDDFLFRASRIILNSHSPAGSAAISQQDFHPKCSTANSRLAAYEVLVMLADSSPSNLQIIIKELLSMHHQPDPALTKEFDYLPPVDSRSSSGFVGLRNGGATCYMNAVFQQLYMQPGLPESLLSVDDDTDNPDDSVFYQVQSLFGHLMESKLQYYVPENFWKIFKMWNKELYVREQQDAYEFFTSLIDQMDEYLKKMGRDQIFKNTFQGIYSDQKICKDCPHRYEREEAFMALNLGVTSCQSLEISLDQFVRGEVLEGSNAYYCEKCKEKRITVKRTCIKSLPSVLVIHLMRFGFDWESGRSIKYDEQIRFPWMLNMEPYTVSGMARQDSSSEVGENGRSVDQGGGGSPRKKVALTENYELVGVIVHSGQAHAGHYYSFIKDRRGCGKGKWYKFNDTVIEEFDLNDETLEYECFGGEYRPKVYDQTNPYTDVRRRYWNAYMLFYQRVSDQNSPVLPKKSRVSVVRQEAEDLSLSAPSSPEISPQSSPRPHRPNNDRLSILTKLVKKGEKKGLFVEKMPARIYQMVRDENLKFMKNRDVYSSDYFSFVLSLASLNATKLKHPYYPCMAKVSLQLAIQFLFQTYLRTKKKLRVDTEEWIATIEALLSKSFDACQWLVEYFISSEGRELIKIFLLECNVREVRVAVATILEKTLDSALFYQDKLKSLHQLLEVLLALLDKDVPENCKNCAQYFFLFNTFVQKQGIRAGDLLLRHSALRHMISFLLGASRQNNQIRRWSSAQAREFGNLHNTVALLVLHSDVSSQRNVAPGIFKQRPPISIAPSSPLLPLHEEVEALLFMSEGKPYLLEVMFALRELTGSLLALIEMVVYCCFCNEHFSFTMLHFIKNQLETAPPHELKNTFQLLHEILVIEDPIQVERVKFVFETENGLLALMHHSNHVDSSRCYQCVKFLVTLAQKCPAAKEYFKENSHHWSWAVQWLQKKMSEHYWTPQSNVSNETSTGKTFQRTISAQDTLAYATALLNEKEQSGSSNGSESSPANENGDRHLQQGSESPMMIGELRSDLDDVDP
Method in brief: as §1

USP25 = biological target: T3, USP25 (UniProt Q9UHP3)
T3 sequence (whole entry): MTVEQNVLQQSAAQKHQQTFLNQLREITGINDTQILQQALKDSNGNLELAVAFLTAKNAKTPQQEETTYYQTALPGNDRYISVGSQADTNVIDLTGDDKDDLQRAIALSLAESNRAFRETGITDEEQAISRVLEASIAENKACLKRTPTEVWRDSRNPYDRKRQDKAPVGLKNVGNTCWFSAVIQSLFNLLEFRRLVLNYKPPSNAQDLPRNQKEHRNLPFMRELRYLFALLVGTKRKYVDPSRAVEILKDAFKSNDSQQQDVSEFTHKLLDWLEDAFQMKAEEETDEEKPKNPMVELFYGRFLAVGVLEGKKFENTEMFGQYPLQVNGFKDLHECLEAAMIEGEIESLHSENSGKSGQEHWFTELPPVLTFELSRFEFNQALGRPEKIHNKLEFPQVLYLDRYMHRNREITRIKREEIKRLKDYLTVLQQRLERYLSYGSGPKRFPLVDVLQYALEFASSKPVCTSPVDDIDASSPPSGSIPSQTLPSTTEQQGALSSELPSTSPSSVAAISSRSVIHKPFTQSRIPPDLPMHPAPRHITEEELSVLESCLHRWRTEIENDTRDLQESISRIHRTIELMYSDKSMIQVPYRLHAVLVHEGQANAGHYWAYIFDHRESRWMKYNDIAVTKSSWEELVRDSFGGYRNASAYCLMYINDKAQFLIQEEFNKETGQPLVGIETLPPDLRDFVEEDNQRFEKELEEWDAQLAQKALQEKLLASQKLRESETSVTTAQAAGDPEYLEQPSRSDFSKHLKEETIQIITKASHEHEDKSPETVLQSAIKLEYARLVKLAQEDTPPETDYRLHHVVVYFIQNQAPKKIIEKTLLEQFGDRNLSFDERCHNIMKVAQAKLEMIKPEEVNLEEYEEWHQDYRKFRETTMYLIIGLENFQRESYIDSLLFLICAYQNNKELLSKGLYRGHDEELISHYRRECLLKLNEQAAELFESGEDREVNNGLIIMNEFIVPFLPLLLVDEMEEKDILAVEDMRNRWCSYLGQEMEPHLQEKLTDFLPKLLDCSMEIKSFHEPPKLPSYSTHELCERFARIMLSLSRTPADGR
Method in brief: as §1

USP28 = biological target: T4, USP28 (UniProt Q96RU2)
T4 sequence (whole entry): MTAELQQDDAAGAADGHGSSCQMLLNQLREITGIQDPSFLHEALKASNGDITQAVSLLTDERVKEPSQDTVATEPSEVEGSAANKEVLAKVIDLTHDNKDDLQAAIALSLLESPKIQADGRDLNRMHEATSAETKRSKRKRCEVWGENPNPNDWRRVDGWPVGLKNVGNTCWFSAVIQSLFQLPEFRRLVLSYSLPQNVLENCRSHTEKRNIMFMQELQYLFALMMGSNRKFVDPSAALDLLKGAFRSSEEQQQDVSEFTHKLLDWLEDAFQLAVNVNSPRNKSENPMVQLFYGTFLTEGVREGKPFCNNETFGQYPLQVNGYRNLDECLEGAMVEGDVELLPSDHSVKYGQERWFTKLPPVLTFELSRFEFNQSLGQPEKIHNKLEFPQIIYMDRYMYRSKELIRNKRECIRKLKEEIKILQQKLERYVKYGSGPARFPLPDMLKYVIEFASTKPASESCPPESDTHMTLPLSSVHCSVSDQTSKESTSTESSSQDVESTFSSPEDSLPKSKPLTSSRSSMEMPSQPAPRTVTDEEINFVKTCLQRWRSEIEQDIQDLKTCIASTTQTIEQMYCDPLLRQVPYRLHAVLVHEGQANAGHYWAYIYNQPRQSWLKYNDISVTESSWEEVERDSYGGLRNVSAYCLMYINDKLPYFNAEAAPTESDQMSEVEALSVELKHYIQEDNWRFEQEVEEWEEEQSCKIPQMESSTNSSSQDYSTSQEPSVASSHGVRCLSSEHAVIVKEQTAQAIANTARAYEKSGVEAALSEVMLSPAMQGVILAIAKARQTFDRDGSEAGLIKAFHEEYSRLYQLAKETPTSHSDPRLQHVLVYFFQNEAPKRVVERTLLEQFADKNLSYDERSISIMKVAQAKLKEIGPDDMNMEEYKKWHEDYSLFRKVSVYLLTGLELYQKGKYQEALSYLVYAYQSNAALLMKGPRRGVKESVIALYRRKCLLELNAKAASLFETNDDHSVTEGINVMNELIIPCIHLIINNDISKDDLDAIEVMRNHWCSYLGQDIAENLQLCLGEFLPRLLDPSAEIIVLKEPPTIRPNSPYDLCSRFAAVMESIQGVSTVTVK
Method in brief: as §1

Measured: log2 ratio of Biotin-Ahx-Ub-VS probe labelling

Cc1cccc(C)c1NC(=O)CCl
inactive: USP19 -0.0774 | USP22 0.0867 | USP24 -0.266 | USP25 -0.436 | USP28 -0.794
